Bioassay records from PubChem BioAssay.
In the library only some 7.9% were active in any assay of this set; here they are far more common.
MCF10A rereplic: DNA re-replication induction in MCF 10a cells; MCF 10A DNA re-replication, Hoechst nuclear intensity, 48 h; Potency, µM (highest dose often 46.1 µM), inactives show at the top dose activity, positive = re-replication, hits mostly activators; 350,000 tested, 2.9% active; AID 624296; note: % of control where 0% means no effect; nearly all actives have a fitted effect of over 50% in size
KB-V1 MDR tox: KB-V1 MDR subline cytotoxicity | KB-V1 MDR cells viability, CellTiter-Glo, 72 h | Potency, µM (highest dose often 46.1 µM), usual class: cytotoxic | 400,000 tested, 3.4% active | AID 1347076; note: % is set by controls: 0 for no effect and ±100 for the full control effect; nearly all actives have a fitted effect of over 60% in size
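Compound-treated KB-V1 multidrug-resistant cells, 72 h, 37 degrees C; viability by CellTiter-Glo. Fitted qHTS curves give the values.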
HT1080 IDH1KD tx: toxicity to HT-1080 IDH1 knockdown cells (counter line); HT-1080 IDH1 knockdown viability, ATP luminescence, 48 h; Potency, µM (doses to about 46.1 µM), without a hit: at the top dose activity, negative = toxicity, actives largely listed as cytotoxic; 360,000 tested, 2% active; AID 686971;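 note: 0% = DMSO wells and -100% = cell-free medium wells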
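% activity derives from luminescence (CellTiter-Glo), normalised to DMSO and no-cell wells. HT-1080-IDH1KD cells, 750/well, had 48 h compound exposure at 37 °C.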
SW480 rereplic: inducers of DNA re-replication in SW480 colon cancer cells. Potency, µM (top dose mostly 46.1 µM), inactives show at the highest dose re-replication activation, actives largely listed as activators. SW480 DNA re-replication, Hoechst DNA content imaging, 48 h. 340,000 tested, 1.8% active; note: % of control where 0% means no effect; nearly all actives have a fitted effect of over 55% in size
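Treated cells incubate 48 hr (37 C, 5% CO2), are stained 40 min with Hoechst, and nuclear fluorescence is enumerated; a rise in nuclei with high DNA signal marks re-replication.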
HT1080NT lethal: kills 2HG-producing HT-1080-NT fibrosarcoma cells; HT-1080-NT fibrosarcoma viability, CellTiter-Glo ATP luminescence, 48 h; Potency, µM (series often up to 46.1 µM), for inactives: at the highest dose activity, negative = less viability, hits mostly cytotoxic; 360,000 tested, 1.6% active; AID 686970;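 note: NT is the 2HG producing partner of a matched IDH1 knockdown line; 0% = DMSO-treated cells and -100% = media-only wells without cells; nearly all actives have a fitted effect of over 55% in size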
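HT-1080-NT; 750 cells/well; 5% FBS RPMI; 48 h compound, 37 degrees C; CellTiter-Glo luminescence; curve fitting and curve-class assignment.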
KB-3-1 tox: KB-3-1 parental cell cytotoxicity; KB-3-1 viability, CellTiter-Glo ATP luminescence, 72 h; Potency, µM (highest dose often 46.1 µM), actives largely listed as cytotoxic; 400,000 tested, 1.4% active; AID 1347075; note: % is set by controls: 0 for no effect and ±100 for the full control effect; nearly all actives have a fitted effect of over 60% in size
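Here the drug-naive KB-3-1 line serves as comparator for MDR sub-line selectivity; cells received compound titrations, 72 h at 37 °C, then CellTiter-Glo readout.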
* = called active by the depositor; i = inactive; ? = inconclusive; / = no result shown; [ ] = another dose, or the depositor's remark. Calls come from the whole dose curve; as a rule, active = well fitted curve in the direction sought with a large enough effect; inconclusive = small, poorly fitted or top-dose-only effect, or another doubt; inactive = no such curve, though single readings can be large; an effect the other way counts as inactive or inconclusive. Potency is the fitted concentration of half-maximal effect.

SMILES	MCF10A rereplic	KB-V1 MDR tox	HT1080 IDH1KD tx	SW480 rereplic	HT1080NT lethal	KB-3-1 tox
CCOC(=S)SCC(=O)Nc1ncc(C)s1	?	i	18µM*	?	?	i
COc1cc2ccccc2cc1C(=O)OCC(=O)Nc1ccc(Br)cc1	/	i	/	/	/	i
Cc1ccc(N(CC(=O)Nc2cccc(F)c2)S(=O)(=O)c2cccs2)cc1	/	i	/	/	/	i
COc1ccc(C)cc1S(=O)(=O)N(C)CC(=O)N1CCCC1	2%	i	15%	2.3µM*	7%	i
Cn1c(SCc2c(Cl)cccc2Cl)nnc1-c1cccs1	0%	18µM*	18%	1%	?	i
Cc1nn(CCC(=O)NNC(=S)NCC(C)C)c(C)c1Br	-4%	i	1.3µM*	3.7µM*	1.1µM*	i
Cc1ccc(S(=O)(=O)N(C)Cc2ccc(C(=O)N/N=C/c3ccc(OC(F)F)cc3)cc2)cc1	?	16µM*	-9%	3%	-3%	i
O=C(NCc1ccc(Cl)cc1)c1ccc2c(Cl)c3c(nc2c1)CCCC3	/	i	/	/	/	i
COc1ccccc1NC(=O)C1=C(C)Nc2nc(SCc3ccccc3Cl)nn2C1c1ccccn1 (stereo unspecified)	/	i	/	/	/	i
Cc1ccc(/C=C/c2ccc(N(C)C)cc2)[n+](C)c1	-11%	i	?	-2%	-30%	2.1µM*
Cc1ccc(-c2nc(-c3cc4cccc(OCc5cccc(F)c5)c4oc3=O)no2)cc1	/	i	/	/	/	i
COc1cccc(OCc2cc(/C=N/Nc3ccc(C(=O)O)cc3)ccc2OC)c1	?	i	?	?	21µM*	i
O=[N+]([O-])c1cc(C(F)(F)F)ccc1NCCOc1ccccc1	-4%	i	-2%	18%	-4%	i
Cc1nn(Cc2ccc(C(=O)NN)o2)c(C)c1Cl	?	i	-1%	?	-6%	i
O=C(NCc1cccs1)C1Cc2c(-c3ccc(Cl)cc3)ccnc2O1 (stereo unspecified)	/	?	2.1µM*	/	?	2.1µM*
COc1ccc(-c2sc3cc4c(cc3c2C#CC2(O)CCCCC2)OCO4)cc1	23µM*	i	-25%	-2%	-20%	i
CCCc1nc2ccccc2c(=O)n1NC(=O)c1c(O)c2ccccc2n(C)c1=O	15%	5.8µM*	0%	8%	0%	15µM*
Cc1cccc(C(=O)Nc2cccc(C(=O)N/N=C/c3cccc(C)n3)c2)c1	14%	i	16%	-1%	1%	i
CCCCOCCCNC(=O)C[C@@H]1C[C@@]2(C(=O)OCC)CCC=C2N(Cc2ccc(Cl)cc2Cl)C1=O	/	18µM*	?	/	?	?
Fc1ccc(Nc2nc(NCc3ccco3)c3ccccc3n2)cc1	?	18µM*	-18%	?	?	?
Cc1ccc([N+](=O)[O-])cc1NC(=O)CN(C(=O)c1ccc(Cl)cc1)C1CCCCC1	10%	23µM*	?	16%	-14%	?
Cc1nc(SCC(=O)Nc2ccc3c(c2)OCCO3)c2oc3ccccc3c2n1	103%	16µM*	-14%	-1%	6%	i
COc1ccccc1C1CCN(c2cc(O)ccc2[N+](=O)[O-])CC1	16µM*	?	?	-36%	?	i
COc1ccc(NC(=O)CSc2nnc3c4c(nc(-c5ccccc5)n23)CC(C)(C)OC4)cc1	10%	2.9µM*	-17%	?	-6%	i
COC(=O)c1cc(C(=O)NCc2ccc3c(c2)OCO3)cc([N+](=O)[O-])c1	-5%	i	-6%	-2%	-3%	i
SMILES	MCF10A rereplic	KB-V1 MDR tox	HT1080 IDH1KD tx	SW480 rereplic	HT1080NT lethal	KB-3-1 tox
CCOC(=O)c1ccc(NC(=O)Nc2ccc(Cl)cn2)cc1	0%	i	20%	16%	28%	i
Cc1cccn2c(=O)c3cc(C(=O)NCc4ccc(F)cc4)c(=N)n(CC4CCCO4)c3nc12 (stereo unspecified)	15%	i	0%	?	-4%	i
COc1cc(/C=N/n2c(C3CCCCC3)n[nH]c2=S)ccc1O	-1%	i	0%	-3%	-10%	i
O=c1[nH]cnc2c1ncn2-c1ccc(Cl)cc1	?	/	-1%	-8%	0%	/
CC(=O)C1=C(O)C(=O)N(c2ccc(Br)cc2)C1c1ccc(Br)cc1 (stereo unspecified)	2%	i	-22%	-18%	?	i
O=C(Nc1cccc(Cl)c1)Nc1sccc1-c1nc2ccccc2s1	16µM*	?	-21%	18µM*	-20%	i
COc1ccc(Cl)cc1NC(=O)CNC(c1ccccc1)c1ccccc1	?	15µM*	-9%	?	-28%	?
COc1ccc(N2CCN(C(=O)c3ccc(F)cc3)CC2)c([N+](=O)[O-])c1	-27%	?	8%	-99%	4%	i
O=C(O)CN1CCNCCN(CC(=O)O)CCNCC1	-9%	?	?	2.9µM*	11%	?
O=C(CSc1ncnc2c1oc1ccccc12)Nc1ccc2c(c1)OCCO2	22%	16µM*	-17%	-2%	-13%	i
Cc1ccc(OCC(=O)Nc2ccccc2C(=O)OCc2cc(=O)n3ccsc3n2)cc1C	/	i	/	/	/	i
CC(=O)Nc1ccc(S(=O)(=O)N2CCSc3ccccc32)cc1	6.5µM*	i	13µM*	3.7µM*	21µM*	5.8µM*
CC(=O)Nc1ccc(C(=O)N/N=C/c2ccccc2OC(=O)c2ccc(Cl)cc2)cc1	25%	i	23µM*	-3%[9.22 µM]	?	?
CCOCCCn1c(SCC(=O)/C(C#N)=C(\C)N)nc2ccccc2c1=O	-7%	8.2µM*	2%	-8%	2%	i
O=C(NCCN1CCC(n2c(=O)[nH]c3ccccc32)CC1)c1ccc(OC(F)(F)F)cc1	/	i	?	/	?	i
Cc1cc(=O)oc2cc(OCC(=O)Nc3ccc(CN4CCOCC4)cc3)c(Cl)cc12	-1%	i	0%	-15%	-1%	i
O=C(C1=C(O)C(=O)N(CC2CCCO2)C1c1cccc(O)c1)c1ccco1 (stereo unspecified)	0%	i	12%	-7%	16%	i
C=C1C(=O)[C@]23C[C@H]1CC[C@H]2[C@]1(C)[C@@H](OC(C)=O)CC[C@@](C)(C(=O)O)[C@H]1C[C@@H]3OC(C)=O	/	i	6.5µM*	/	6.5µM*	?
